Active and inactive are the calls of the source. No rule for the calls is given here.
Experiments:
[1] = system: Botulinum neurotoxin type F light chain protease (Clostridium botulinum); assay: Clostridium botulinum type F light chain protease inhibitors, microsphere substrate cleavage, validation (AID 588459); settings: multiplex microsphere protease substrate cleavage assay, flow cytometry; at 10 µM; hits give high values
[2] = target: Botulinum neurotoxin type A (Clostridium botulinum) (UniProt P0DPI0); assay: BoNT/A light chain protease inhibitors, biochemical, multiplex microsphere flow cytometry, validation set (AID 588460); settings: at 10 µM, hits give high values
Sequence of Botulinum neurotoxin type A (Clostridium botulinum) (P0DPI0 whole entry, looked up): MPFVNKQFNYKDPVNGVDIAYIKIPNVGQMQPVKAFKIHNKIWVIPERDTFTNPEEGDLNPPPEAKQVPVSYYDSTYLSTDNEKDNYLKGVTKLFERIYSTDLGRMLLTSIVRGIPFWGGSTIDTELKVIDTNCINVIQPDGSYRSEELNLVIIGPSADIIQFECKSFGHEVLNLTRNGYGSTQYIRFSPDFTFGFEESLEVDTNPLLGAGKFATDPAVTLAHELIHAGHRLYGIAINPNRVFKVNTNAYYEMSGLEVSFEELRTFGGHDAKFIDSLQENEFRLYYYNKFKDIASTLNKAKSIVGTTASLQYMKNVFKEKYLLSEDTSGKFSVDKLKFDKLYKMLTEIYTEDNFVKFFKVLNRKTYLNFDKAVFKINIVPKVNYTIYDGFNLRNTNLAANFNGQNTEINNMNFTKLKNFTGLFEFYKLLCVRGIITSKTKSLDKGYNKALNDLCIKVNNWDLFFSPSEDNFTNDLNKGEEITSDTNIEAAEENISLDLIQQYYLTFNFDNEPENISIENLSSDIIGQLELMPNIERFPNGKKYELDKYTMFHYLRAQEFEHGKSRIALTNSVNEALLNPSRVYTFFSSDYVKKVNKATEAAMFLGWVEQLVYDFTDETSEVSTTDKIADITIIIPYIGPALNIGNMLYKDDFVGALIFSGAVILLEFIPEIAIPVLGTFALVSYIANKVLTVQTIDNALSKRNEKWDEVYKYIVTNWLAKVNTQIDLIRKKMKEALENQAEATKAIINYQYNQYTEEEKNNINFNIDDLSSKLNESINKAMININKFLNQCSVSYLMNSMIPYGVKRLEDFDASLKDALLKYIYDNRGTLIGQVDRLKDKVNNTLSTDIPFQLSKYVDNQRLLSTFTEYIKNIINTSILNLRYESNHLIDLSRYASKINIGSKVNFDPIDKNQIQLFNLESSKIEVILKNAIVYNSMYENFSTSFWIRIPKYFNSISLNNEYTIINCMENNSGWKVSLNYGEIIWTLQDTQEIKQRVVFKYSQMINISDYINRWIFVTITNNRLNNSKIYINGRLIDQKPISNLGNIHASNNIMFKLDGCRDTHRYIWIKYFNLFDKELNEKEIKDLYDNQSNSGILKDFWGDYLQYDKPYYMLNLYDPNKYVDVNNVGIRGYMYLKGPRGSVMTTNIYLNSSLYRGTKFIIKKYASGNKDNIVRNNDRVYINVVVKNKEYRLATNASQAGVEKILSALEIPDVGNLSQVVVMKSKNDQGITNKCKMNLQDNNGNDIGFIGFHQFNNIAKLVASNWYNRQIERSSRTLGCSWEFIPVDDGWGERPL

[3] = target: Lethal factor (Bacillus anthracis) (UniProt P15917); assay: Bacillus anthracis lethal factor inhibition, microsphere flow cytometry protease assay, validation at 10 µM (AID 588461); settings: multiplex microsphere protease cleavage assay, hits give high values
Sequence of Lethal factor (Bacillus anthracis) (P15917 whole entry, looked up): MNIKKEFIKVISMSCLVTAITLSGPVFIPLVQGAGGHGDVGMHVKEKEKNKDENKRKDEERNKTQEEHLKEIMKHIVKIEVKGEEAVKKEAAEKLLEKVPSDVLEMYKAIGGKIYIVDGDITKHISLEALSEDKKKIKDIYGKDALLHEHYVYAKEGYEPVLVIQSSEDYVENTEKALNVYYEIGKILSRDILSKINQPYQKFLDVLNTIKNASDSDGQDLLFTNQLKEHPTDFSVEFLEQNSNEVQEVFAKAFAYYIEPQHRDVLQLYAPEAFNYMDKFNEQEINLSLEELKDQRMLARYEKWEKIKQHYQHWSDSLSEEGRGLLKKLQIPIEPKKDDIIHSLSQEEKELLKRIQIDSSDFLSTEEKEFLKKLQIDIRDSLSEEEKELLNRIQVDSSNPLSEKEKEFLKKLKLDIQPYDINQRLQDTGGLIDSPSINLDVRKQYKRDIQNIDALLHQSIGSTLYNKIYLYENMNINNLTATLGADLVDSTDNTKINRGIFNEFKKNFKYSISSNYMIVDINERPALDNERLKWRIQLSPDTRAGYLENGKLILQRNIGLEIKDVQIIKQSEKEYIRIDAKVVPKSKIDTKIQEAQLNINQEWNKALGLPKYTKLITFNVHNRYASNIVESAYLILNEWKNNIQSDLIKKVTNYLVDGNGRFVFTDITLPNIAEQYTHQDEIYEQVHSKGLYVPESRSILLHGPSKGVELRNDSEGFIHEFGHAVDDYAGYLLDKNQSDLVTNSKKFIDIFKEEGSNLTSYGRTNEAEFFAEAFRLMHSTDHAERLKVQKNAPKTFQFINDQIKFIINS

Measured: inhibition

Cc1csc(CCc2nc(C)cs2)n1
inactive: [1] 1.4% | [2] 0.2% | [3] -2.1%

CCOc1ccc2nc(N/C(N)=N/S(C)(=O)=O)nc(C)c2c1
inactive: [1] 2.1% | [2] -0.1% | [3] 2.4%

COc1ccc2cc(C(=O)OC(C)C)sc(=O)c2c1OC
inactive: [1] 0% | [2] 1.8% | [3] -5.8%

CN(C)[C@@H]1C(=O)C(C(N)=O)=C(O)[C@@]2(O)C(=O)C3=C(O)c4c(O)ccc(Cl)c4[C@@H](O)[C@H]3C[C@@H]12
inactive: [1] -5.8% | [2] -0.3% | [3] -4.5%

C/C(=N\NC(=O)c1ccccc1[N+](=O)[O-])c1ccc(Br)s1
inactive: [1] 1.5% | [2] 1.6% | [3] 5.5%

NS(=O)(=O)c1cc2c(cc1Cl)NC(CSCc1ccccc1)=NS2(=O)=O
inactive: [1] -4.8% | [2] 0% | [3] -2.3%

COc1cccc(CC2CC(=O)N(c3ccc4c(C)cc(=O)oc4c3)C2=O)c1 (stereo not drawn)
inactive: [1] 3.1% | [2] -0.1% | [3] 4.1%

COc1cc(CO)ccc1OCc1nnnn1-c1ccc(C)cc1
inactive: [1] -0.2% | [2] -1% | [3] -8.2%

O=C(Nc1nc2ccccc2s1)c1ccc(F)cc1
inactive: [1] -5.1% | [2] -1.5% | [3] -5.8%

Cc1nc2ccccc2c(=O)n1N
inactive: [1] 4.9% | [2] 0.7% | [3] -5.7%

CCN(CCCCCN(C)C)Cc1cc2ccccc2o1
inactive: [1] 4.7% | [2] -1.1% | [3] 8.8%

From PubChem BioAssay
